# Source: PubChem BioAssay
# The entries come from a sample that favours hits as a whole.
# EZH2 inh – inhibitors of human EZH2/PRC2 methyltransferase | 57,000 compounds, 0.35% hits | Q15910 | PRC2 H3K27 methylation, DELFIA TRF, 1 h | inhibition, % at 12.5 µM;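 active = mean inhibition of replicates at least 50% and every single replicate also reaching 50%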;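 note: dimethyl H3K27 on biotinylated H3 21-44 peptide detected by antibody; plate controls were median neutral control wells for no effect and median positive control wells for full effect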
# Target sequence (Q15910 whole entry, looked up): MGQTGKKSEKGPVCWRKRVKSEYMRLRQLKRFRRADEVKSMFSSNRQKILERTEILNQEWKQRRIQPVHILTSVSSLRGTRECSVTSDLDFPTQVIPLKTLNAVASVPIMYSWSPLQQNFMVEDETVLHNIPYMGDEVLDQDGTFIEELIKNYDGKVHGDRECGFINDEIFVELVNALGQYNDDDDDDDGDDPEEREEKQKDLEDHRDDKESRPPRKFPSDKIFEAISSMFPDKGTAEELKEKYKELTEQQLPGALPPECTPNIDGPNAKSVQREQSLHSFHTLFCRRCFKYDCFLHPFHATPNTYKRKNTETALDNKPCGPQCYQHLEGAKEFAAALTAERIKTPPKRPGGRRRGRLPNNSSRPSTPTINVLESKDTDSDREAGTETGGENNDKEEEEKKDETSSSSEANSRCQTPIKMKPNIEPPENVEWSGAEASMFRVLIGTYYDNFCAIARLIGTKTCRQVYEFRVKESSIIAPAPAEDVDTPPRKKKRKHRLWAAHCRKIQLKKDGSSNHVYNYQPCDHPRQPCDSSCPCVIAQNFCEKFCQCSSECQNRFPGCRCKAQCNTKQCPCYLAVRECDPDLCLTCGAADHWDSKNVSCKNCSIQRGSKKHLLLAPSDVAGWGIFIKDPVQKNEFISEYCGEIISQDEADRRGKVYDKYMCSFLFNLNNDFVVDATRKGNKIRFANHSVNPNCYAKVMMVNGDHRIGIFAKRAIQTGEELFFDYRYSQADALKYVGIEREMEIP
# Numbers without * were called inactive.
SMILES,EZH2 inh
CC(=O)N(C)c1ccc(OCC(O)Cn2c3ccc(Cl)cc3c3cc(Cl)ccc32)cc1 (stereo not given),4
CO[C@H](CN(C)C(=O)c1ccc2c(c1)OCO2)[C@H](C)CN([C@H](C)CO)S(=O)(=O)c1ccc(C)cc1,-1
O=C(N[C@H]1CC[C@@H](CCn2cc(-c3ccccn3)nn2)O[C@@H]1CO)c1ccncc1,2
Cc1cc2oc(=O)cc(CN(C)Cc3ccccc3)c2cc1C(C)C,50*
CC(C)NC(=O)N(C)C[C@@H]1OCCCC[C@@H](C)Oc2ccc(NC(=O)CCCCCC(=O)Nc3ccccc3N)cc2C(=O)N([C@H](C)CO)C[C@@H]1C,10
COc1ccc(-c2nc(SCC(=O)Nc3cccc(Br)c3)n[nH]2)cc1,2
C[C@@H]1CN([C@H](C)CO)C(=O)c2cc(NC(=O)c3ccncc3)ccc2O[C@@H]1CN(C)Cc1ccc(C(F)(F)F)cc1,-5
O=C(NO)c1cccc(C(=O)N/N=C/c2cccc(O)c2O)c1,79*
COc1ccc(C#Cc2ccc3c(c2)O[C@@H](CN(C)C(=O)CN2CCOCC2)[C@H](C)CN([C@@H](C)CO)S3(=O)=O)cc1,-14
CCOC(=O)c1c(-c2ccc(C)cc2)csc1NC(=O)c1cccc(OC(C)=O)c1,1
COc1ccc(NC(=O)Nc2ccc3c(c2)[C@H]2C[C@@H](CC(=O)NCc4ccccc4F)O[C@@H](CO)[C@H]2O3)cc1,-20
CCCCCCCC/C=C/CCCCCCCC(=O)NCCc1ccc(O)c(O)c1,68*
O=C(C[C@@H]1C[C@@H]2c3cc(NC(=O)Nc4ccccc4)ccc3O[C@@H]2[C@@H](CO)O1)NC1CCCC1,-9
COc1ccc2c(c1)c(CC(=O)O)c(C)n2C(=O)c1ccc(Cl)cc1,7
C[C@@H]1O[C@@H](O[C@@H]2[C@@H](O)[C@H](Oc3cc(O)c4c(c3)OC(c3ccc(O)cc3)CC4=O)O[C@H](COC3OCC(O)C(O)C3O)[C@H]2O)[C@H](O)[C@H](O)[C@H]1O (stereo not given in full),-14
O=C(C[C@H]1C[C@H]2c3cc(NC(=O)Cc4ccncc4)ccc3O[C@H]2[C@@H](CO)O1)NCc1ccc2c(c1)OCO2,-11
COC(=O)c1ccc2c(=O)n(CCc3cnc[nH]3)c(=S)[nH]c2c1,-4
Cc1ccc(S(=O)(=O)N(C)C[C@@H]2Oc3ccc(NC(=O)NC(C)C)cc3CC(=O)N([C@@H](C)CO)C[C@H]2C)cc1,0
COC(=O)CCCCCCC(=O)N/N=C/c1cccc(OCCO)c1,6
O=C(CCCCC(=O)N/N=C/c1cccc(Br)c1)NO,-5
C/C=C/[C@H](CCn1cc(CCO)nn1)[Si](C)(C)c1ccc(OC)cc1,27
CC(C)NC(=O)N(C)C[C@@H]1OCCCC[C@@H](C)Oc2ccc(NC(=O)c3ccccc3)cc2C(=O)N([C@H](C)CO)C[C@H]1C,-19
O=C(CSc1nc2ccccc2[nH]1)Nc1ccc(I)cc1,18
C[C@@H]1CC[C@@]23CCC4(C)[C@@](C=CC5[C@@]6(C)CC[C@H](O)C(C)(C)C6CC[C@]54C)(OC2=O)C3[C@H]1C (stereo not given in full),3
Nc1c(S(=O)(=O)O)cc(Nc2ccc(Cl)cc2)c2c1C(=O)c1ccccc1C2=O,68*
SMILES,EZH2 inh
COc1ccc(NC(=O)CSc2nccc(=O)[nH]2)cc1Cl,-8
COc1ccc2sc(SCc3nc(N)nc(Nc4cccc(C)c4C)n3)nc2c1,11
CO[C@@H]1CN(C)C(=O)c2ccc(NC(=O)C3CCOCC3)cc2OC[C@H](C)NC[C@H]1C,-1
CO[C@@H]1CN(C)C(=O)c2cc(NC(=O)Nc3ccc(Cl)cc3)ccc2OC[C@@H](C)N(C)C[C@@H]1C,-4
O=C(NO)c1cccc(C(=O)N/N=C/c2cc(Br)ccc2O)c1,8
COc1cc(/C=N/NC(=O)CCCCC(=O)NO)c([N+](=O)[O-])cc1OC,-15
CC(C)=CCc1cc(O[C@@H]2O[C@H](CO)[C@@H](O)[C@H](O)[C@H]2O)cc(CC=C(C)C)c1C(O)C(=O)O (stereo not given in full),99*
CCC(=O)Nc1ccc2c(c1)C(=O)N(C)C[C@H](OC)[C@H](C)CN(C(=O)C1CCC1)[C@H](C)CO2,-2
COc1ccc(SCc2cc3c(F)c(F)c(F)c(F)c3o2)cc1,46
C[C@H](CO)N1C[C@H](C)[C@H](CN(C)C(=O)CC2CC2)Oc2cc(C3=CCCC3)ccc2S1(=O)=O,55*
CC(C)CC(=O)O[C@@H]1OC=C(CO[C@@H]2O[C@H](CO)[C@@H](O)[C@H](O)[C@H]2O)[C@H]2C[C@H](O)[C@@](C)(O)[C@@H]12,10
C[C@@H]1CN([C@H](C)CO)S(=O)(=O)c2ccc(-c3ccccc3)cc2O[C@H]1CN(C)Cc1cccc(F)c1,55*
